# An excerpt weighted towards active compounds, which were near 1.1% of everything screened.
# RXFP1 antag: blocks the human relaxin receptor RXFP1. HEK293-RXFP1, relaxin-stimulated cAMP HTRF, 30 min; hits give low values. Q9HBX9. activity change, negative = inhibition, % at 57.5 µM. hit rate 0.59% among 350,000;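 active means activity change of -60% or lower, but not beyond a set lower limit; inconclusive means change between -60% and -40%, or beyond the set limit; inactive means change above -40%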; further: on the % scale 0 is the no-effect control and ±100 the full control effect
# Target sequence (Q9HBX9 whole entry, looked up): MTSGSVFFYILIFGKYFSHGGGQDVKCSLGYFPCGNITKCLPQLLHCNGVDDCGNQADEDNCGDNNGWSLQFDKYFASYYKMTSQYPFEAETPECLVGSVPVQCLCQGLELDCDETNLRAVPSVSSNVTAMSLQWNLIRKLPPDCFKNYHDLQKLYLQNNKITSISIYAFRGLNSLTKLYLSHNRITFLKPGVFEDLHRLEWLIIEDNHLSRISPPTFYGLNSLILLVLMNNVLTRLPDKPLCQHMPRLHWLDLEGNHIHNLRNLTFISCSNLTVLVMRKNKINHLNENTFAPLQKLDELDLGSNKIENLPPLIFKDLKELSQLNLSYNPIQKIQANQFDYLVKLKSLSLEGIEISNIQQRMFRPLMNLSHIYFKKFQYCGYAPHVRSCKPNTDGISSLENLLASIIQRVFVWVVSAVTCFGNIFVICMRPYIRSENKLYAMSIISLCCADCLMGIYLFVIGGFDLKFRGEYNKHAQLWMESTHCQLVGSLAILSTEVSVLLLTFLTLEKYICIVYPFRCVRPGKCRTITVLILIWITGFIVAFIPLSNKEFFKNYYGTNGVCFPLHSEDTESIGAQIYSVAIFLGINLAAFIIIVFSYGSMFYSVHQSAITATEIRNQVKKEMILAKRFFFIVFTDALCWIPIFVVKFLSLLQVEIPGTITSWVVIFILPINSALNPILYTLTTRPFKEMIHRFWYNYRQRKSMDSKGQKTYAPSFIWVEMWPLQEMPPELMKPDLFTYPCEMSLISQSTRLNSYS
# S-ASM inh: human S-ASM enzyme inhibition | AID 504937 | placental ASM, HMU-PC fluorogenic substrate, 60 min | Potency, µM (highest dose often 57.5 µM), inactives show top-dose activity change, negative = inhibition, actives largely listed as inhibitors | hit rate 0.006% among 340,000; further: potency means the concentration at half of the fitted maximal effect
#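 Steps: dispense placental human ASM, pin compound, wait 10 min at room temperature, add HMU-PC0 substrate at 9 uM final, incubate 60 min at 37 °C, add stop solution raising pH to 10, read fluorescence.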
# a7 integrin act: integrin-mediated muscular dystrophy alleviation activation; Potency, µM (series often up to 38.3 µM), for inactives: at the top dose activation, usual class: activators; AID 624291; hit rate 0.064% among 350,000; alpha7betagal myoblasts, beta-gal FDG fluorescence, 48 h;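 further: potency means the concentration at half of the fitted maximal effect; 100% = response of the positive control SU9516; nearly all actives have a fitted effect of over 60% in size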
#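 Alpha7betagal+/- myoblasts (passage 13) were plated 16-24 hr, then exposed to compounds (1:260 dilution of DMSO stock) for 48 hours at 37C. After MPER lysis, β-galactosidase reporter activity was read as FDG fluorescence (ex 480/em 540) after 30 minutes.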
# gsp antag: antagonists of gsp mutant (McCune-Albright syndrome) | gsp-mutant cells, cAMP HTRF, 30 min | Potency, µM (titrated, usually from 76.9 µM), inactives show at the top dose activity change, negative = inhibition, hits mostly inhibitors | hit rate 0.4% among 340,000; calls by dose curve; cell line not stated here;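 further: intracellular cAMP measured with PDE inhibitor Ro 20-1724 present during compound exposure; potency means the concentration at half of the fitted maximal effect; on the % scale 0 is the no-effect control and ±100 the full control effect; nearly all actives have a fitted effect of over 65% in size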
#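 Cells, 2000/well, grown 16–24 h in DMEM 10% FBS with 0.5 mg/ml G418, then compounds plus […] (300 uM addition stock), 30 min at 37C. cAMP read by HTRF (cAMP-d2 and anti-cAMP antibody-K in lysis buffer) after 30 min RT.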
# RXFP1 ag: RXFP1 (human) receptor agonism | AID 2676 | Potency, µM (titrated, usually from 57.5 µM), for inactives: top-dose activation, usual class: activators | Q9HBX9 | hit rate 0.3% among 370,000 | HEK293T-RXFP1 cAMP TR-FRET, 30 min; response scale: percent of porcine relaxin response, buffer zero; further: potency means the concentration at half of the fitted maximal effect; on the % scale 0 is the no-effect control and ±100 the full control effect; nearly all actives have a fitted effect of over 60% in size
#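 cAMP rise read by TR-FRET after 30 min, 37C compound exposure (up to 58 uM) in RXFP1-transfected HEK293 cells with Ro 20174 present. EC50 from Hill-equation fits, with 29 nM porcine relaxin as 100% and buffer as basal.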
# gsp ag: gsp mutant agonism; Potency, µM (top dose mostly 76.9 µM), without a hit: at the highest dose activation (cAMP increase), most hits filed as activators; gsp mutant cells, cAMP HTRF, 30 min; hit rate 0.13% among 340,000; AID 624287; active means well fitted activation curve with a large enough effect; inconclusive means small, poorly fitted or top-dose-only effect, or another doubt; inactive means no such curve, though single readings can be large or run the other way; cell line not stated here;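 further: phosphodiesterase inhibitor Ro 20-1724 added with compounds to block cAMP breakdown; potency means the concentration at half of the fitted maximal effect; nearly all actives have a fitted effect of over 60% in size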
#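 Cells stably selected in G418 were plated at 2000/well, grown 16-24 hr, then given compounds in DMSO with the PDE inhibitor […] (300 uM solution added) for 30 min at 37C; cAMP was read by HTRF.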
# * hit, by the source's call; u = inconclusive; x = not tested or not shown; ! = a repeat was not active; [ ] = dose if it differs, or a comment. Unless noted, the call rests on the fitted dose curve; in most records, active means well fitted curve in the direction sought with a large enough effect; inconclusive means small, poorly fitted or top-dose-only effect, or another doubt; inactive means no such curve, though single readings can be large; an effect the other way counts as inactive or inconclusive.
SMILES,RXFP1 antag,S-ASM inh,a7 integrin act,gsp antag,RXFP1 ag,gsp ag
Cc1cc(NC(=O)c2ccc(-c3ccccc3[N+](=O)[O-])o2)no1,-3.0,-2.3%,-16.3%,-4.2%,x,-1.3%
CCc1ccc(NC(=O)CSc2nc(-c3ccccc3)c(C#N)c(=O)[nH]2)cc1,4.9,x,x,x,25.1µM*,x
Cc1ccc(CNC(=O)NC23CC4CC(CC(C4)C2)C3)cc1,-9.2,-2.0%,10.8%,-11.7%,2.4%,-14.4%[15.4 µM]
COc1ccc(/C=N/NC(=O)c2nnn(-c3nonc3N)c2-c2cccs2)cc1OC,-4.7,-15.4%,0.0%,-13.4%,0.1%,18.4%
O=S(=O)(Nc1nc2ccccc2nc1NCc1ccco1)c1ccc(Cl)cc1,-13.3,-1.8%,-38.5%,-23.1%,1.7%,u
CCOC(=O)C1=C(C)NC(C)=C(C(=O)OCC)C1C(=O)OCC(=O)N1c2ccccc2CC1C (centres undefined),-8.5,38.6%,-18.1%,11.2µM*!,0.3%,-17.7%
Cc1cc(Nc2cccc(C(F)(F)F)c2)nc2ccc(NC(=O)c3cccnc3)cc12,-72.0*,x,x,x,6.4%,x
CCOc1ccc2nc(Cl)c(C3CC(c4ccco4)=NN3S(C)(=O)=O)cc2c1 (centres undefined),-70.6*,-1.2%,-12.3%,-12.4%,8.6%,-1.0%[15.4 µM]
COc1ccc(NC(=O)Cn2ccn(-c3ccc(F)c(F)c3)c(=O)c2=O)cc1Cl,-11.8,x,x,x,1.0%,x
Cc1cc(C)nc(NC(=O)c2ccc(Cl)cc2Cl)n1,12.2,2.8%,10µM*,7.3%,0.6%,-7.6%
Cc1cc(C)c(OCC(=O)N(Cc2cccc(F)c2)Cc2ccco2)c(C)c1,-101.5*,x,x,x,0.8%,x
COc1ccc(Oc2c(O)c3ccccc3n(C)c2=O)cc1,-11.2,1.7%,7.6%,31.6µM*,3.4%,-2.7%
COc1cccc2sc(=NC(=O)CS(=O)(=O)c3ccc(F)cc3)n(C)c12,-8.1,4.0%,-37.2%,-6.0%,0.2%,24.7%
COC(=O)c1sc(NC(=S)NC(=O)c2cccc(C)c2)nc1C,0.3,-5.5%,9.1%,7.2%,0.6%,-5.4%
CC(C)Cn1c(/C=C/c2ccccc2)nc2ccccc21,-66.5*,181.3%,-7.2%,u,4.0%,21.0%
CCc1ccc2nc(N(CCN(C)C)C(=O)c3ccc4ncsc4c3)sc2c1,-67.6*,-0.6%,-12.6%,1.2%,1.4%,13.7%[15.4 µM]
CN1/C(=C/C(=O)c2nc(S(C)(=O)=O)ncc2Cl)C(C)(C)c2ccccc21,-68.8*,-15.3%,-55.5%,-28.2%,3.2%,-10.7%
NC(=O)c1ccccc1NC(=O)CSC1=NCCS1,2.4,0.1%,-51.5%,7.7%,2.3%,-7.7%
Cc1ccc(/C=C2/SC(=S)N(c3ccc(S(=O)(=O)Nc4nccs4)cc3)C2=O)cc1,-66.5*,-16.5%,0.0%,31.6µM*,22.5%,1.9%[15.4 µM]
Cc1cc(=O)[nH]c(SCC(=O)O)c1C#N,1.5,4.4%,-1.0%,5.6%,0.4%,0.0%
O=C(Nc1ccc(NC(=O)c2cccs2)cc1)c1cccc(Br)c1,-6.6,x,x,x,3.8%,x
CCOC(=O)c1c(NC(=O)CSc2nc(C)cc(C)c2C#N)sc(C(C)=O)c1C,-9.3,36.8%,-1.2%,6.5%,17.8µM*,-29.1%
Cc1nonc1NC(=O)CSc1nc(CCC2CCCC2)nc2ccccc12,-10.8,-16.8%,-27.8%,-11.2%,u,20µM*
COCCNC(=O)CCc1c(C)n(C)c2cc(-c3cc(OC)c(OC)c(OC)c3)nn2c1=O,4.0,x,x,x,1.1%,x
CCCCNC(=O)c1sc(=S)n2c1[nH]c(=O)c1ccccc12,-17.8,-8.5%,0.9%,25.1µM*,-0.9%,18.6%

# Screening results (PubChem)
